# Dicer inh: human Dicer pre-microRNA cleavage inhibition | Q9UPY3 | cat-ELCCA pre-miR-21 Dicer processing, chemiluminescence; hits give high values | z-score at 25 µM | actives 6% (n = 47,000); in the data active = z-score above about 3, passing the limit was not always enough;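 also: plate controls were vehicle for no effect and no enzyme for full effect; higher signal means more uncleaved substrate so more Dicer inhibition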
# Target sequence (Q9UPY3 whole entry, looked up): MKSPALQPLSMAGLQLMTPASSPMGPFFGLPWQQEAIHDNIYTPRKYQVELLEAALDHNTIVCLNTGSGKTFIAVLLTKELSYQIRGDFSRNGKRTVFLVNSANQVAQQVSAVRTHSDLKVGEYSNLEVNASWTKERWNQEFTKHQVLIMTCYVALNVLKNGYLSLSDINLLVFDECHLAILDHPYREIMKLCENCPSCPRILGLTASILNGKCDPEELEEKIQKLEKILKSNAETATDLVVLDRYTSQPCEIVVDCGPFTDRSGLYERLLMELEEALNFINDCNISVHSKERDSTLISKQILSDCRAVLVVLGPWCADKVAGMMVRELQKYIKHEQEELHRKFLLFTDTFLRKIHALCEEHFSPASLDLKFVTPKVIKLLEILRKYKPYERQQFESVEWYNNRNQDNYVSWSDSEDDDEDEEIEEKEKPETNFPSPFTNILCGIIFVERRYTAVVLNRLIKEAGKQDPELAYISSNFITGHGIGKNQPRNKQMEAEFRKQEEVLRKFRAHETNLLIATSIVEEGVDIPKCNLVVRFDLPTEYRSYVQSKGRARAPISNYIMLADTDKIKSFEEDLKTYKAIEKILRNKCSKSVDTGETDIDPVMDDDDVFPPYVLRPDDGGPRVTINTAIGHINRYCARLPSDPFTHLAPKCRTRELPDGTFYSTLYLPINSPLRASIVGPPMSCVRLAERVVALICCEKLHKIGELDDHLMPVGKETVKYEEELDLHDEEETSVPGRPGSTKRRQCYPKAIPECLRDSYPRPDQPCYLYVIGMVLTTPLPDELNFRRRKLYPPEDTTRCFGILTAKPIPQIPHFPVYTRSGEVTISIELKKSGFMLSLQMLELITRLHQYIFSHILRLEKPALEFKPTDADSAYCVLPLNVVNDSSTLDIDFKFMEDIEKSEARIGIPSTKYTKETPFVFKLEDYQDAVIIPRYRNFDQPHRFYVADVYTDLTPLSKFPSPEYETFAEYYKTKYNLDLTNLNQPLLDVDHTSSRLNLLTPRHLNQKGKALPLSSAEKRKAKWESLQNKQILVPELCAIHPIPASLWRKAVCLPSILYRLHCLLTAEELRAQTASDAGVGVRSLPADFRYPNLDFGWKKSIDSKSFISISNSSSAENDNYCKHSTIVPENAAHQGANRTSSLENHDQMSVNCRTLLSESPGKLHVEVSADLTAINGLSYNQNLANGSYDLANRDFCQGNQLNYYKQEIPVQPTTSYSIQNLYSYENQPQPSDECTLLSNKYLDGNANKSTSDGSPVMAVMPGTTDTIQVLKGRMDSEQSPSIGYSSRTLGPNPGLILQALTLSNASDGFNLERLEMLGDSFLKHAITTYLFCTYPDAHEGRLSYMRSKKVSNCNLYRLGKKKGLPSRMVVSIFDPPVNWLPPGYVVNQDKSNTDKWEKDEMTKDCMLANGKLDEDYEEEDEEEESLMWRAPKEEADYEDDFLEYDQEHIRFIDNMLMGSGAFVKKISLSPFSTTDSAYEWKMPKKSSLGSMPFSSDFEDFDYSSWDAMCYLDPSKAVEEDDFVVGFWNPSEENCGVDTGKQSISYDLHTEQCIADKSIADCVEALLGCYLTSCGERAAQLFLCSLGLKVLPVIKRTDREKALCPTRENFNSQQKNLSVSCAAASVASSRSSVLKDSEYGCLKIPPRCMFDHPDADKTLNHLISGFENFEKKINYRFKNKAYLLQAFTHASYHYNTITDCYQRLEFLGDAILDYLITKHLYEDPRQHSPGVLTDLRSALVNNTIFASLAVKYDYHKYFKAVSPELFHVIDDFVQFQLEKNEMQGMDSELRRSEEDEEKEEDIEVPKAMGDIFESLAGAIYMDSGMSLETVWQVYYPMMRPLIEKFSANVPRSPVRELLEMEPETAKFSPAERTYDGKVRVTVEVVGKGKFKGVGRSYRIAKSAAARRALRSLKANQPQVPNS
# * marks the source's active call; other numbers are inactive results. This excerpt belongs to a sample that is enriched for hits.
SMILES,Dicer inh
CCc1ccc(C2C(C#N)=C(C)NC3=C2C(=O)CCC3)cc1 (centres undefined),0.32
Cc1cc2nc(NC3=NCN(CCCN4CCOCC4)CN3)nc(C)c2cc1C,1.8
N#C/C(=C\c1ccccc1Cl)C(N)=O,1.6
Fc1ccccc1CN1CCN(CCCc2ccccc2)CC1,2.52
CN(C)C(=O)c1cc(Br)cc2c1OCC2,-2.02
O=C(NCc1cccnc1)c1nn2c(c1Cl)NC(c1ccccc1)CC2C(F)(F)F (centres undefined),-1.76
FC(F)(F)c1cc(-c2cccnc2)nc2c(-c3ccc(Cl)cc3)cnn12,-0.12
O=C(COc1ccccc1Br)Nc1ccc2c(c1)OCO2,1.04
CCCN1C(=O)C(=O)c2cc(Br)ccc21,-0.64
CC(=O)Nc1ccc(NCN2C(=O)c3ccccc3C2=O)cc1,-0.7
CSc1nc(C=Nc2ccccc2)c(O)n1Cc1ccccc1Cl,5.12*
CC1CCc2c(sc3ncnc(Sc4ccccc4)c23)C1 (centres undefined),-0.63
COc1ccc(N=C(N)N=C(N)N)cc1,6.29*
CCN(C(=O)c1cccc(OC)c1)c1cccc2ccccc12,1.2
CCCc1nn(C)cc1C(=O)NCC(=O)OCC,4.76*
CCCc1[nH]nc2c1C(c1ccc(F)cc1)C(C#N)=C(N)O2 (centres undefined),-2
CC#CCCCC(=O)Nc1nc2ccc(OC)cc2s1,-5.51
O=C1c2ccccc2C(=O)N1Cc1cccnc1,-0.5
CC(=O)Nc1c2ccccc2n2c(C)nc3ccc(Cl)cc3c12,1.44
Fc1cc2c(c(CSc3nc4ccccc4s3)c1)OCOC2,-1.26
CCOc1cccc(C2N=C(N)Nc3nc4ccccc4n32)c1 (centres undefined),-0.43
COc1ccc(C#N)cc1Br,-0.35
Cc1ccc(-c2nc3c4c5c(sc4ncn3n2)C(C)(C)NC(C)(C)C5)cc1,1.5
CSCCC1Oc2ccc(Br)cc2C2CC(c3ccccc3O)=NN12 (centres undefined),11.3*
CCOC(=O)Cc1c(SC)c2ccccc2n1C,2.12
SMILES,Dicer inh
Cc1ccc2c(N)c(C(=O)c3ccc(-c4ccccc4)cc3)sc2n1,3.25*
CC1CCc2c(sc3nnn(CC(=O)NCc4ccco4)c(=O)c23)C1 (centres undefined),1.74
C=CCSc1nc2ccccc2n1CC(=O)O,1.51
O=C(O)c1ccc(-n2ccc(C(F)(F)F)n2)cc1,-0.73
Cc1cc(-c2nc(C)c(C(=O)NNC(=O)Nc3ccc(Cl)cc3Cl)s2)no1,3.11*
Cc1cccc(-c2nc3n(n2)C(c2ccc(O)cc2)C2=C(CCCC2=O)N3)c1 (centres undefined),0.2
S=C(NCc1cccnc1)c1ccccc1,-0.17
CCOC(=O)/C(N=Nc1ccc(F)cc1F)=C(\C)O,0.61
Nc1cc(Cl)ccc1C(=O)N1CCSCC1,-0.56
NC(=O)c1nn2c(c1Cl)NC(c1ccc(Cl)cc1)CC2C(F)(F)F (centres undefined),3.45*
C=CCOC(=O)C1=C(C)NC2=C(C(=O)CC(C)(C)C2)C1c1cccc(OC)c1OC (centres undefined),-0.59
Cn1c(=O)c2c(nc3n(Cc4ccc(F)cc4)c(-c4ccc(Cl)cc4)cn23)n(C)c1=O,0.31
COCCOC(=O)c1c(C)oc2ccc(OC)cc12,2.91
COC(=S)NC(=O)/C=C/c1ccccc1,3.45*
CC12CN3CC(C)(CN(C1)C3c1ccc(Cl)cc1)C2 (centres undefined),5.13*
Cc1ccc(C(=O)CC2(O)C(=O)N(C(C)C)c3ccccc32)cc1 (centres undefined),-0.38
O=[N+]([O-])c1ccccc1CS(=O)(=O)c1nc2ccccc2s1,0.17
COCCCn1c(=S)[nH]c2cc(Cl)ccc2c1=O,-10.4
CCCCn1c(=O)c2c(nc3n2CCN3c2ccc(OC)cc2)n(C)c1=O,-1.26
CCOC(=O)/C(=C/c1ccc(Cl)cc1)[N+](=O)[O-],-0.96
c1ccc(-n2cnc3cc(NCc4ccco4)ccc32)cc1,4.72*
COC(=O)c1scc2c(Sc3nccn3C)cc(C(F)(F)F)nc12,0.21
N#CC1=C2N=C(N)c3ccccc3N2C2=C(C(=O)CCC2)C1c1ccc(Cl)cc1 (centres undefined),2
CC1=C(C#N)C(c2cccc(F)c2)C2=C(CCCC2=O)N1 (centres undefined),4.72*
O=C(/C=C/c1ccccc1)NC(=S)Nc1ccc(OC(F)(F)F)cc1,-0.76
COc1c(Cl)cc(Cl)c(OC)c1C(=O)NC(=O)Nc1c(C)cc(Br)cc1C,-1.93
O=C1CC(c2ccc(O)cc2)Oc2cc(O)ccc21 (centres undefined),4.75*
